{
  "source": "PubChem BioAssay (EPA / NIEHS)",
  "note": "Where “and” joins values, the source holds several entries; their conditions need not be identical. Equal entries are not always repeated. The source holds several records for some structures; these can differ, active in one and inactive in another. Calls of active or inactive are those of the source. How the source made its calls: active means hit-call score of the fitted dose curve at least 0.9, where 1 is the maximum; inactive means score below 0.9.",
  "data": [
    {"read-out": "Epidermal growth factor receptor (EGFR), EGFR (gene 1956)", "assay": "BSK_BE3C_EGFR: BioMAP Diversity Plus: BE3C Assay for Epidermal growth factor receptor (EGFR) Biomarker Activity (AID 2284281)", "conditions": "primary human bronchial epithelial cells", "outline": "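Compound is added to human bronchial epithelial cells, cells incubate 24 h, then EGFR is detected by ELISA. Values reflect positive-direction fitting relative to DMSO.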", "values": [
      {"smiles": "C=C(C)C(=O)OCC(F)(F)C(F)(F)C(F)(F)F", "outcome": "inactive"},
      {"smiles": "C=CC(F)(F)C(F)(F)C(F)(F)C(F)(F)C(F)(F)C(F)(F)C(F)(F)C(F)(F)C=C", "outcome": "inactive"},
      {"smiles": "C=C(C)C(=O)OCC(F)(F)C(F)(F)C(F)(F)C(F)(F)C(F)(F)C(F)(F)C(F)(F)F", "outcome": "inactive"},
      {"smiles": "Cc1ccc(S(=O)(=O)OCC(F)(F)C(F)(F)C(F)(F)C(F)(F)C(F)(F)C(F)F)cc1", "outcome": "inactive"},
      {"smiles": "FC(F)(F)C(F)(F)CNCC(F)(F)C(F)(F)F", "outcome": "inactive"},
      {"smiles": "FC(F)(F)C(F)(F)C(F)(F)N(C(F)(F)C(F)(F)C(F)(F)F)C(F)(F)C(F)(F)C(F)(F)F", "outcome": "inactive"},
      {"smiles": "OCC(F)(F)C(F)(F)C(F)(F)C(F)(F)C(F)(F)C(F)(F)F", "AC50": "48.7 µM (active)", "outcome": "inactive"},
      {"smiles": "CC(C)(C)C(=O)CC(=O)C(F)(F)C(F)(F)C(F)(F)F", "outcome": "inactive"},
      {"smiles": "FC(F)(F)C(F)(F)C(F)(F)C(F)(F)C(F)(F)C(F)(F)C(F)(F)Br", "outcome": "inactive"},
      {"smiles": "CCO[Si](CCC(F)(F)C(F)(F)C(F)(F)C(F)(F)C(F)(F)C(F)(F)F)(OCC)OCC", "outcome": "inactive"},
      {"smiles": "FC(F)(F)C(F)(F)C(F)(F)C(F)(F)CCI", "outcome": "inactive"},
      {"smiles": "FC(F)(F)C(F)(F)C(F)(F)C(F)(F)C(F)(F)C(F)(F)C(F)(F)C(F)(F)F", "outcome": "inactive"},
      {"smiles": "FC(F)(F)C(F)(F)C(F)(F)C(F)(F)C(F)(F)C(F)(F)C(F)(F)C(F)(F)CCS", "outcome": "inactive"},
      {"smiles": "O=C(O)C(F)(F)C(F)(F)C(F)(F)C(F)(F)C(F)(F)C(F)(F)C(F)(F)C(F)(F)C(F)(F)C(F)(F)C(F)(F)C(F)(F)F", "outcome": "inactive"},
      {"smiles": "OCC(F)(F)C(F)(F)C(F)(F)F", "outcome": "inactive"},
      {"smiles": "NC(=O)C(F)(F)C(F)(F)C(F)(F)C(F)(F)F", "outcome": "inactive"},
      {"smiles": "O=C(O)C(F)(F)C(F)(F)C(F)F", "outcome": "inactive"},
      {"smiles": "C=CC(F)(F)C(F)(F)C(F)(F)C(F)(F)C(F)(F)C(F)(F)C(F)(F)C(F)(F)F", "outcome": "inactive"},
      {"smiles": "OCCCC(F)(F)C(F)(F)C(F)(F)F", "outcome": "inactive"},
      {"smiles": "C=CC(=O)OCC(F)(F)C(F)(F)C(F)(F)C(F)(F)COC(=O)C=C", "AC50": "7.87 µM (active) and 14.5 µM (active)"},
      {"smiles": "CCCCC(CC)COP(=O)(O)OCC(CC)CCCC", "note": "(centres undefined)", "AC50": "26.3 µM (active) and 20 µM (active)"},
      {"smiles": "O=C(O)C(F)(OC(F)(F)C(F)(OC(F)(F)C(F)(OC(F)(F)C(F)(F)C(F)(F)F)C(F)(F)F)C(F)(F)F)C(F)(F)F", "note": "(centres undefined)", "outcome": "inactive"},
      {"smiles": "O=C(O)C(F)(F)C(F)(F)C(F)(F)C(F)(F)C(F)(F)C(F)(F)C(F)(F)C(F)(F)C(F)(F)C(F)F", "AC50": "7.89 µM (active)", "outcome": "inactive"},
      {"smiles": "FC(F)(F)C(F)(F)C(F)(F)C(F)(F)C(F)(F)CCI", "outcome": "inactive"},
      {"smiles": "CCCCCCOC(=O)c1ccccc1O", "outcome": "inactive"},
      {"smiles": "C=CC(=O)OCC(F)(F)C(F)(F)C(F)(F)C(F)(F)C(F)(F)C(F)(F)C(F)(F)F", "outcome": "inactive"},
      {"smiles": "FC(F)(F)C(F)(F)C(F)(F)CI", "outcome": "inactive"}
    ]}
  ]
}
